These results are taken from article PMC4081100, “A DNA-binding-site landscape and regulatory network analysis for NAC transcription factors in Arabidopsis thaliana”.

Common to all, as to test: universal protein binding microarray (PBM); transcription factors of Arabidopsis thaliana; high values mean tight binding
What all share (conditions): protein: recombinant; tags: GST; chain copies: 2; dsDNA, one strand shown

One test concerns the target T1, GST-ANAC092(1-176) (Arabidopsis thaliana, UniProt Q9FKA0 1-176).
T1 sequence: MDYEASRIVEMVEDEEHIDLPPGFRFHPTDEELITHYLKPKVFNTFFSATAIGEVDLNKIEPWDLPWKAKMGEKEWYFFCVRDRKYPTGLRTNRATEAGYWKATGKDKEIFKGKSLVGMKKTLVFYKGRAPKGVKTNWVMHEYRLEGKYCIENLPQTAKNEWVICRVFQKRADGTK
In outline: (§1)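 Cells were induced to make GST-tagged NAC-domain, full-length or DNA-binding-domain proteins, and zinc acetate was added for zinc-finger proteins. These proteins were purified on glutathione–Sepharose 4B, quantified by A280 or anti-GST western blot, and applied in duplicate at 200 to 500 nM final to custom all-10-mer Agilent 4 × 180K arrays that primer extension had made double-stranded. Binding is given as the normalised enrichment score (E-score) for scored gapped and ungapped 8-mers.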

The next test deals with GST-NTL6(1-168) (Arabidopsis thaliana, UniProt Q9SCK6 1-168). In a few lines:
as §1

The next test addresses T2, GST-ANAC055(1-171) (Arabidopsis thaliana, UniProt Q9LDY8 1-171).
T2 sequence: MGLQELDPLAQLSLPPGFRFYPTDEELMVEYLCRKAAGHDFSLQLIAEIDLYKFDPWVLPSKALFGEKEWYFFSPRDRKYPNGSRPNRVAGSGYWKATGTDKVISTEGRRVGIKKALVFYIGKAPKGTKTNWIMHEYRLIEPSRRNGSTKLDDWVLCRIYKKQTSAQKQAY
In a few lines:
as §1

The next test concerns the target T3, GST-ATAF1 NAC domain (Arabidopsis thaliana, UniProt Q39013 7-158).
T3 sequence: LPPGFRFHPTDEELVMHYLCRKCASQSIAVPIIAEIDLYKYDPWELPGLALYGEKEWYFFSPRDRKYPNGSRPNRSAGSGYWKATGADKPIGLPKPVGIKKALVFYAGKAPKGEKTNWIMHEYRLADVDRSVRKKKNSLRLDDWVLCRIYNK
In outline:
as §1

Test [1] concerns the target T4, GST-ANAC092(1-285) full length (Arabidopsis thaliana, UniProt Q9FKA0 1-285).
T4 sequence: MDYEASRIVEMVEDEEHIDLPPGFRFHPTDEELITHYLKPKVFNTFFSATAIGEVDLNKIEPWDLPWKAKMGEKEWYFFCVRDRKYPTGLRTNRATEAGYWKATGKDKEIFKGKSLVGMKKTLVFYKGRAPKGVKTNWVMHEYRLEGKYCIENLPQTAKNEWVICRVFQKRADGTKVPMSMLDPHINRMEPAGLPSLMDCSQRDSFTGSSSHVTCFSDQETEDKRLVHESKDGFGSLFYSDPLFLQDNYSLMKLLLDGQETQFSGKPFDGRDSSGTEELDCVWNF
In outline:
as §1

Another test deals with T5, GST-NAP(1-166) (Arabidopsis thaliana, UniProt O49255 1-166).
T5 sequence: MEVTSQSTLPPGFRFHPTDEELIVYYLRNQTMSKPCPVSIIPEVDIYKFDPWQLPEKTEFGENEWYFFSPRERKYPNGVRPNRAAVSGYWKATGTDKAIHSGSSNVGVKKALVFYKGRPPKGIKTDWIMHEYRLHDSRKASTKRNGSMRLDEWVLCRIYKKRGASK
In outline: as §1

The target of another test is T6, GST-NST2(1-184) (Arabidopsis thaliana, UniProt Q9M274 1-184).
T6 sequence: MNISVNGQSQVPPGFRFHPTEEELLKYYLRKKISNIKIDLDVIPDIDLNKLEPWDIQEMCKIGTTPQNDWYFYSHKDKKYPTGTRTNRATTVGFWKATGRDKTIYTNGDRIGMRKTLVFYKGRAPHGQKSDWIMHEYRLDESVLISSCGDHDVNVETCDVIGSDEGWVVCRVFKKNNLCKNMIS
In a few lines:
as §1

The target in the next test is T7, GST-NTL8 NAC domain (Arabidopsis thaliana, UniProt Q9XIN7 14-156).
T7 sequence: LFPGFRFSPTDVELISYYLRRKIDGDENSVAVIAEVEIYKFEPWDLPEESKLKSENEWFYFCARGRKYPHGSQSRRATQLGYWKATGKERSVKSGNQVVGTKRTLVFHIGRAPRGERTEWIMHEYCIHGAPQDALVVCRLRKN
In a few lines:
as §1

The next test deals with T8, GST-SND1(1-203) (Arabidopsis thaliana, UniProt Q9LPI7 1-203).
T8 sequence: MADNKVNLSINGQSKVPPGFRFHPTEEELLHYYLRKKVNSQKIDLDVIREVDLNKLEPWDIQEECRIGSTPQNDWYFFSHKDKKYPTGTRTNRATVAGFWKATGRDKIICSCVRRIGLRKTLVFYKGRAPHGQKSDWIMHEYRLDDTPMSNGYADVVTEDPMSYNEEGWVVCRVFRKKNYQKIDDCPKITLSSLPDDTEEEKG
In a few lines: as §1

A further test concerns the target T9, GST-VND3 NAC domain (Arabidopsis thaliana, UniProt Q9FH59 12-162).
T9 sequence: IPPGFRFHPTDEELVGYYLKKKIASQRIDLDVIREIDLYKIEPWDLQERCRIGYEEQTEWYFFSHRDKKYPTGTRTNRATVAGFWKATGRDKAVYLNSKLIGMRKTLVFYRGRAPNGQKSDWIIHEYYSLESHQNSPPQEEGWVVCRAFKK
In a few lines:
as §1

For another test, the target named is T10, GST-VND7 NAC domain (Arabidopsis thaliana, UniProt Q9C8W9 9-158).
T10 sequence: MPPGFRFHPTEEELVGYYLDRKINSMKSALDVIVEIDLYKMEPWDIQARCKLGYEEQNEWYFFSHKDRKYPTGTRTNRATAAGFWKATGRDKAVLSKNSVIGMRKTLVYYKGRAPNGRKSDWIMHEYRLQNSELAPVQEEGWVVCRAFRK
In a few lines:
as §1

The next test addresses T11, GST-ANAC019 NAC domain (Arabidopsis thaliana, UniProt Q9C932 14-162).
T11 sequence: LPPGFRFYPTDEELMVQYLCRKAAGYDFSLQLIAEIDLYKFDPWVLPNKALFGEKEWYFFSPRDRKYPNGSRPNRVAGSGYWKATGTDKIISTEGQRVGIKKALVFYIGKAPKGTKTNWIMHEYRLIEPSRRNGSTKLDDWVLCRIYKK
In outline:
as §1

Chain of GST-NTL6(1-168) (Q9SCK6 1-168): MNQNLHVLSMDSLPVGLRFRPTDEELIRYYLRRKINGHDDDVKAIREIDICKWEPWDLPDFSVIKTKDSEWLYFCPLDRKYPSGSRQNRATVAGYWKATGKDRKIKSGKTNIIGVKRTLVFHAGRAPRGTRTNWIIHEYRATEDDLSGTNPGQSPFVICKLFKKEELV

GTAACTTA: the binding signal worked out at 0.271 E-score with GST-ANAC092(1-176); 0.375 E-score with GST-NTL6(1-168); 0.185 E-score in the test with GST-ANAC055(1-171); 0.233 E-score with GST-ATAF1 NAC domain; 0.357 E-score in test [1]; 0.133 E-score in the test with GST-NAP(1-166). The binding signal with GST-NST2(1-184) is 0.306 E-score; in the test with GST-NTL8 NAC domain it was 0.229 E-score; with GST-SND1(1-203), 0.43 E-score; with GST-VND3 NAC domain, 0.195 E-score; with GST-VND7 NAC domain, 0.141 E-score.
Take AAGCAAGC: the binding signal was found to be 0.344 E-score in the test with GST-ANAC092(1-176); 0.167 E-score with GST-NTL6(1-168); 0.0929 E-score with GST-ANAC019 NAC domain; 0.417 E-score in test [1]; 0.23 E-score with GST-NST2(1-184); 0.209 E-score with GST-NTL8 NAC domain. Moreover, the binding signal is 0.443 E-score in the test with GST-SND1(1-203), 0.139 E-score with GST-VND3 NAC domain and 0.114 E-score in the test with GST-VND7 NAC domain.
For the sequence TACGCTAA, the binding signal came out at 0.433 E-score in the test with GST-ANAC092(1-176); 0.118 E-score with GST-NTL6(1-168); 0.0682 E-score in the test with GST-ANAC055(1-171); 0.19 E-score with GST-ATAF1 NAC domain; 0.44 E-score in test [1]; 0.331 E-score with GST-NST2(1-184). In addition, the binding signal with GST-SND1(1-203) worked out at 0.475 E-score; in the test with GST-VND3 NAC domain, 0.171 E-score; with GST-VND7 NAC domain it was 0.131 E-score.
Regarding TACCTTAA, the binding signal with GST-ANAC092(1-176) was 0.193 E-score; in the test with GST-NTL6(1-168), 0.42 E-score; in the test with GST-ANAC055(1-171), 0.0879 E-score; with GST-ATAF1 NAC domain, 0.131 E-score; in test [1], 0.26 E-score; with GST-NST2(1-184) it was 0.149 E-score. The binding signal with GST-NTL8 NAC domain was 0.298 E-score; with GST-SND1(1-203) it was 0.291 E-score; with GST-VND3 NAC domain, 0.16 E-score; in the test with GST-VND7 NAC domain, 0.0949 E-score.
As for ATACTTAA, the binding signal in the test with GST-ANAC092(1-176) came out at 0.0831 E-score; with GST-NTL6(1-168), 0.445 E-score; with GST-ANAC055(1-171), 0.14 E-score; in the test with GST-ATAF1 NAC domain it was 0.245 E-score; in [1] it was 0.164 E-score; with GST-NAP(1-166), 0.0565 E-score. The binding signal is 0.224 E-score with GST-NST2(1-184); 0.154 E-score in the test with GST-NTL8 NAC domain; 0.246 E-score with GST-SND1(1-203); 0.187 E-score with GST-VND3 NAC domain; 0.106 E-score in the test with GST-VND7 NAC domain.
For the sequence GTAGCGTA, the binding signal with GST-ANAC092(1-176) turned out to be 0.427 E-score; with GST-NTL6(1-168), 0.111 E-score; with GST-ANAC055(1-171), 0.205 E-score; with GST-ATAF1 NAC domain, 0.288 E-score; in [1], 0.47 E-score; with GST-NAP(1-166), 0.27 E-score. The binding signal with GST-NST2(1-184) stood at 0.381 E-score; with GST-SND1(1-203), 0.489 E-score; in the test with GST-VND3 NAC domain, 0.239 E-score; with GST-VND7 NAC domain, 0.267 E-score.
For ATACGCTA, the binding signal with GST-ANAC092(1-176) worked out at 0.451 E-score; with GST-NTL6(1-168), 0.0936 E-score; in the test with GST-ANAC055(1-171) it was 0.223 E-score; with GST-ATAF1 NAC domain it was 0.187 E-score; in test [1], 0.466 E-score; with GST-NAP(1-166) it was 0.155 E-score. Also, the binding signal in the test with GST-NST2(1-184) amounted to 0.331 E-score; with GST-SND1(1-203) it was 0.458 E-score; with GST-VND3 NAC domain, 0.163 E-score; in the test with GST-VND7 NAC domain, 0.182 E-score.
As to TAAGAAAA, the binding signal in the test with GST-ANAC092(1-176) came to 0.215 E-score; with GST-NTL6(1-168), 0.454 E-score; in the test with GST-ANAC055(1-171), 0.129 E-score; in the test with GST-ATAF1 NAC domain, 0.193 E-score; in test [1], 0.269 E-score; with GST-NST2(1-184), 0.235 E-score. Moreover, the binding signal is 0.216 E-score with GST-NTL8 NAC domain, 0.301 E-score with GST-SND1(1-203), 0.137 E-score with GST-VND3 NAC domain and 0.181 E-score with GST-VND7 NAC domain.
